# VACV E9 pol inh: vaccinia E9 polymerase processive synthesis inhibitors, primary screen, biochemical, absorbance. in vitro processive DNA synthesis, absorbance read-out; stronger effect = lower value. normalized absorbance, % (test concentration not listed). 46,000 tested, 0.94% active; in the data active means normalized absorbance mostly below about 85%, no sharp cut-off; inactive means mostly above about 86%
# * = called active by the depositor; ! = repeats disagree. Only a selection was taken, and hits are over-represented in it overall.
SMILES,VACV E9 pol inh
CCN1CCN(c2cc(-c3ccccc3)c3ccccc3n2)CC1,113.1
O=C(O)c1ccc2c(c1)N(Cc1ccc(F)cc1)C(=O)/C(=C\c1ccccc1)S2,57.2*
O=C1c2c(O)ccc(O)c2C(=O)c2c(NCCNCCO)ccc(NCCNCCO)c21,7.8*
CC1(C)CC(=O)C(C(=S)Nc2ccccc2)C(=O)C1,99.5
COC(=O)c1ccc(Nc2ccccc2)cc1,102.1
Cc1cccc(-n2ccnc2SCC(=O)NC2CCCCC2)c1,97.7
Cc1ccc(S(=O)(=O)c2ccc(NN)cc2)cc1,95.0
CCOC(Cn1c(C)nc2ccccc21)OCC,102.6
Cc1cccc(CCNC(=O)c2cc3c(=O)n(C)c4ccccc4c3s2)c1,101.4
Cn1c(SCc2ccc(F)cc2)nc2ccc(C(=O)NCCc3ccc(Cl)cc3)cc21,87.8
COC(=O)C1=CN(Cc2ccc(Cl)cc2)C=C(C(=O)OC)C1c1cccc(Cl)c1,98.2
CCN(CC)c1ccc(C(=O)OCC(=O)NCc2ccccc2Cl)cc1,100.5
CC1CCN(CCCNC(=O)c2cc3c(=O)n(C)c4ccccc4c3s2)CC1,58.7*
CCCCn1c(=NC(=O)C(C)Oc2ccccc2)c(C(=O)OCC)cc2c(=O)n3ccccc3nc21 (stereo not drawn),107.3
CCCOC(=O)CN1C(=O)/C(=C/c2ccccc2)SC1=S,85.7
COc1cc(C(=O)NCc2ccc(OCCN(C)C)cc2)cc(OC)c1OC,100.6
O=c1cc(-c2ccccc2)oc2cc(Cl)ccc12,98.4
CCC1CC(O)C(C)C(C)S1 (stereo not drawn),99.8
CCCN=c1cc(-c2ccccc2)oc2ccc(C)cc12,42.5*
NS(=O)(=O)c1ccc2c3c(cccc13)C(=O)N2,96.1
CSC1=NC(=O)/C(=C\c2cccc3ccccc23)S1,72.6*
Cc1ccc(S(=O)(=O)NC(=O)N2CCCN(c3ccc(C(F)(F)F)cn3)CC2)cc1,91.5
CC(C)C(C(=O)O)N1C(=O)/C(=C/c2ccccc2)SC1=S (stereo not drawn),83.0*
Clc1ccc2oc(-c3cccnc3)nc2c1,100.3
O=C(Cc1ccc(Cl)cc1)NCc1ccc2[nH]c3c(c2c1)CCCC3,103.7
SMILES,VACV E9 pol inh
CC(C)c1ccc2[nH]c3c(c2c1)CCC/C3=N\O,100.0
N#CSCC(=O)c1cccs1,60.9*
COc1ccc(CNc2ccccn2)cc1OC,98.8
CCc1ccc(/C=C2/C(=O)N(c3ccccc3)N=C2C)cc1,91.6
Brc1ccc2noc(-c3ccccc3)c2c1,100.3
O=C(/C=N/O)Nc1ccccc1C(=O)O,94.2
O=C(O)c1ccc2c(c1)NC(=O)C1CCCN21 (stereo not drawn),47.5*
CCC(N=c1cc(-c2ccc(OC)cc2)oc2ccc(C)cc12)C(=O)O (stereo not drawn),97.9
COc1ccc(CNc2ncn[nH]2)cc1OC,82.0*
COc1cccc(N=Cc2ccc(O)cc2)c1,100.1
O=C1Nc2ccc(Cl)cc2/C1=C/c1ccc2c(c1)OCO2,115.3
N/N=C1\CCCc2c1[nH]c1ccc(C(=O)NN)cc21,46.0*
O=C(Nc1ccccc1C(=O)O)OCC1c2ccccc2-c2ccccc21,41.1*
Cc1cccc[n+]1C1[C@@H](c2cccnc2)C(C#N)=C([S-])N[C@]1(C)O (stereo partly drawn),89.5
N#Cc1ccc(C2N(c3ccccc3)CCN2c2ccccc2)cc1,98.9
Cc1cc(C)n(-c2ccc(Cl)c(C(=O)OCc3ccccc3)c2)n1,94.8
Cc1ccc(NN)cc1,65.0*
Cc1c(C(=O)N(C)C2CCCCC2)sc2nc(-c3ccccc3)cn12,100.0
COC(=O)c1ccc(CSC(=N)N)cc1,80.9*
Cc1ccc(-c2onc3ccc(Cl)cc23)cc1,100.2
Cc1ccc2nc(NC(=O)C(Cc3ccccc3)n3cccc3)sc2c1 (stereo not drawn),103.0
O=C(Nc1nccs1)C1CC2CCCC(C1)C2=O (stereo not drawn),95.4
O=C(NCCN1CCN(Cc2ccccc2)CC1)Nc1ccccc1,109.1
c1ccc(-c2nc3cc(NCc4cccnc4)ccc3o2)cc1,100.2
NC(N)=NC(=O)c1nc(Cl)c(N)nc1N,62.6*!
SMILES,VACV E9 pol inh
CCNc1cc(N(C)C)c2noc3c2c1C(=O)c1ccccc1-3,72.4
CC1(C)CC(=O)C=C(NC(=O)Nc2ccccc2)C1,102.1
O=C1/C(=C\c2ccc(Br)o2)CC/C1=C/c1ccc(Br)o1,19.3*
COc1ccc2c(c1)[C@@]1(C)CCC[C@](C)(CO)C1CC2 (stereo partly drawn),100.2
OC(CNCc1ccccc1)Cn1c2ccc(Cl)cc2c2cc(Cl)ccc21 (stereo not drawn),99.8
O/N=C/C1=C(Cl)c2ccccc2CC1,77.8*
O=C(OCC(=O)N1CCCCC1)c1ccc(Br)o1,100.3
C[n+]1ccc(/C=C/c2ccccc2F)c2ccccc21,99.5
O=C1NC(=Nc2cccnc2)S/C1=C/c1ccc2c(c1)OCO2,96.5
C=C1c2c(Cl)ccc(O)c2C(O)=C2C(=O)[C@]3(O)C(O)=C(C(N)=O)C(=O)[C@@H](N(C)C)[C@@H]3[C@@H](O)[C@H]12,100.7
O=c1[nH]c2ccc(Cl)cc2c(-c2ccccc2)c1N1CCCC1,97.0
CCOC(=O)c1c(Cl)c2ccccc2n(C)c1=O,99.3
O=C1NCCN1C(=O)C(c1ccccc1)c1ccccc1,100.0
O=C(Nc1cc(C(F)(F)F)ccc1N1CCCCC1)c1cc[n+]([O-])cc1,98.7
CCN(CC)C(=O)/C=C/c1cn(-c2ccccc2)nc1-c1ccccc1,104.6
CC1(C)CC(=O)c2cc3c(N)c(C(N)=O)sc3nc2C1,101.0
Cc1c(Cl)cccc1NCC(=O)N1CC2(C)CC1CC(C)(C)C2 (stereo not drawn),100.6
O=C(Oc1ccc(Cl)c2cccnc12)c1ccco1,101.3
CNC(=O)CN1C(=O)/C(=C/c2ccccc2C)Sc2ccccc21,100.9
Cc1ccc(C2=NC(C(F)(F)F)(C(F)(F)F)N=C(c3ccco3)O2)cc1,104.4
CCOC(=O)c1ccc(N2N=C(C(F)(F)F)/C(=C/C=C/c3ccco3)C2=O)cc1,99.6
Cc1ccc(C(=O)Nc2nnc(SCc3ccccc3)s2)cc1,100.0
CCc1ccc2oc(-c3ccccc3)cc(=NCc3cccnc3)c2c1,79.8*
O=C(CC(SCc1ccc(Cl)cc1)C(=O)O)c1ccc(Cl)cc1 (stereo not drawn),96.8
O=C(O)c1cc(-c2cccs2)nc2ccccc12,91.1
SMILES,VACV E9 pol inh
CCc1cc2c(Cl)ncnc2s1,99.9
CCc1c(C)nn2cn[n+](Cc3ccccc3)c2c1[O-],96.2
CC(O)CN=c1cc(-c2ccccc2)oc2ccc(Cl)cc12 (stereo not drawn),45.6*
CCOc1nc(C)nc2c1sc(=S)n2C,100.4
CN(C)/C=C/C(=N)SCc1c(F)cccc1Cl,75.0*
Cc1ccccc1NC(=O)CSc1ccccc1C(=O)O,100.6
CNc1nc(-c2ccccc2)[n+](-c2ccccc2)s1,91.9
O=C(O)c1ccc(N2N=C(C(F)(F)F)/C(=C/c3ccc(OC(=O)c4cccs4)cc3)C2=O)cc1,23.3*
CC(=O)Nc1ccc(C(=O)OCC(=O)Nc2ccc3ccccc3c2)cc1,74.0
OCc1nc2ccccc2n1CCC1CCCCC1,90.4
Cc1ccc(NC(=O)Cn2c(C(F)(F)F)nc3ccccc32)cc1,107.2
CC(C)C(CC(=O)O)NCc1ccccc1Cl (stereo not drawn),104.4
Cc1cc(N2CCCC2)nc2ccc(NC(=S)NCCN3CCOCC3)cc12,91.9

# Source: PubChem BioAssay (ICCB-Longwood Screening Facility, Harvard Medical School)
